Measured values published in PubChem BioAssay (NCATS).
Results filed as inconclusive are left out. A call without a number means that no potency is given here. A number with no mark means an inactive call. Active and inactive are the calls of the source. Calls come from the whole dose curve; as a rule, active = well fitted inhibition curve with a large enough effect; inconclusive = small, poorly fitted or top-dose-only effect; inactive = no such curve, though single readings can be large or run the other way.

What was measured:
[1] = test system: Zika virus NS2B-NS3 protease (unlinked complex); experiment: Primary screen GU Rhodamine qHTS for Zika virus inhibitors: Unlinked NS2B-NS3 protease assay (AID 1347159); note: nearly all actives have a fitted effect of over 60% in size
Procedure, shortened: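 Percent inhibition came from the 15-min rise in Rhodamine110 fluorescence (1.5 microM substrate, ~15% conversion), normalized to no-inhibitor and no-enzyme wells and Hill-fitted. Unlinked protease, 25 nM, pH 8.0 Tris buffer; compounds up to 114 microM, 15-min preincubation.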

[2] = test system: Zika virus NS2B-NS3 protease (linked construct); experiment: Primary screen NINDS Rhodamine qHTS for Zika virus inhibitors (AID 1347160); note: nearly all actives have a fitted effect of over 55% in size
Procedure, shortened: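 Rhodamine110-peptide cleavage (1.5 µM substrate) by 25 nM linked NS2B-NS3 enzyme at pH 8.0 (Tris, Tween 20), after 15 min RT preincubation with compounds; 15-min fluorescence change normalized to controls and Hill-fitted.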
Potency is the fitted concentration of half-maximal effect.

Structure (SMILES) | Potency [1] | Potency [2] | activity change, negative = inhibition [1] | activity change, negative = inhibition [2]
CC1=C(C(=O)O)/C(=C\CO[C@@H]2O[C@H](CO)[C@@H](O)[C@H](O)[C@H]2O)C(OC(=O)/C=C/c2ccc(O)cc2)C1 (stereo partly specified) | inactive | inactive | – | –
CC(=O)O[C@@H]1[C@H](O)[C@@H](O[C@@H]2O[C@@H](C)[C@H](O[C@@H]3OC[C@@H](O)[C@H](O[C@@H]4OC[C@@H](O)[C@H](O)[C@H]4O)[C@H]3O)[C@@H](O[C@@H]3O[C@H](CO)[C@@H](O)[C@H](O)[C@H]3O)[C@H]2O)[C@H](OC(=O)[C@]23CCC(C)(C)C[C@H]2C2=CCC4[C@@]5(C)CC[C@H](O[C@@H]6O[C@H](C(=O)O)[C@@H](O)[C@H](O[C@@H]7OC[C@@H](O)[C@H](O)[C@H]7O)[C@H]6O[C@@H]6O[C@H](CO)[C@H](O)[C@H](O)[C@H]6O)[C@@](C)(C=O)C5CC[C@@]4(C)[C@]2(C)CC3)O[C@@H]1C (stereo partly specified) | – | – | -1.88% [at 19.1 µM] | 7.65% [at 10.7 µM]
O=[N+]([O-])c1cccc2[nH]c(CNc3nc(N4CCOCC4)nc4c3ncn4-c3ccsc3)nc12 | 89.1 µM (active) | inactive | – | –
COc1cc(C(=O)OC[C@@]2(O)CO[C@@H](O[C@H]3[C@H](Oc4ccc(C(=O)O)cc4OC)O[C@H](CO)[C@@H](O)[C@@H]3O)[C@@H]2O)ccc1O | inactive | inactive | – | –
CC(=O)NCC(=O)N1C2CCC1c1cc(Nc3ncc(C(F)(F)F)c(NC4CCC4)n3)ccc12 (stereo unspecified) | inactive | inactive | – | –
CC(C)=CC/C=C(\C)[C@H]1CC[C@]2(C)[C@@H]1[C@H](O)C[C@@H]1[C@@]3(C)CC[C@H](O)C(C)(C)[C@@H]3[C@@H](O[C@@H]3O[C@H](CO)[C@@H](O)[C@H](O)[C@H]3O)C[C@]12C | inactive | inactive | – | –
COc1cc(N)c(Cl)cc1C(=O)NC[C@@H]1CCN2CCC[C@@H]12 | inactive | inactive | – | –
c1ccc(-c2ncc(CN3CCN(c4ncccn4)CC3)[nH]2)cc1 | inactive | inactive | – | –
CC(CO)C1CCC2(C)CC3C(CO)CC(O)C3C(C)(O)C/C=C/12 (stereo unspecified) | inactive | inactive | – | –
Cc1ccc(C(=O)N(CCCN)C(c2oc3cc(Cl)ccc3c(=O)c2Cc2ccccc2)C(C)C)cc1 (stereo unspecified) | inactive | inactive | – | –
O=C1CSc2ccccc2N1Cc1cccc(C(F)(F)F)c1 | inactive | inactive | – | –
CC(C)CN(C[C@@H](O)[C@H](Cc1ccccc1)NC(=O)O[C@@H]1CO[C@H]2OCC[C@H]21)S(=O)(=O)c1ccc(N)cc1 | inactive | inactive | – | –
C=C(C)C1CCC(C)C12CC(O)C1(C)OC1C2OC(=O)C(N)CCC(=O)O (stereo unspecified) | inactive | inactive | – | –
COC(=O)C[C@H]1C(C)(C)[C@H](OC(C)=O)C2CC3=C4CC(=O)O[C@@H](c5ccoc5)[C@]4(C)CCC3[C@@]1(C)C2=O (stereo partly specified) | inactive | inactive | – | –
C[C@@H]1O[C@@H](O[C@H]2[C@@H]3C=CO[C@@H](O[C@@H]4O[C@H](CO)[C@@H](O)[C@H](O)[C@H]4O)[C@@H]3[C@@]3(CO)O[C@@H]23)[C@H](OC(=O)/C=C/c2ccc(O)c(O)c2)[C@H](O)[C@H]1O | inactive | inactive | – | –
CC1CC(O)C2(OC1=O)OC1C(O)C3C4CCC5CC(OC6OC(CO)C(O)C(O)C6OC6OC(C)C(O)C(O)C6O)CCC5(C)C4CCC3(C)C1C2C (stereo unspecified) | inactive | inactive | – | –
CC(C)(O)/C=C/C1=CC(=O)[C@@](C)(O)C[C@H]1O | inactive | inactive | – | –
COc1c2ccoc2cc2oc(CO[C@@H]3O[C@H](CO)[C@@H](O)[C@H](O)[C@H]3O)cc(=O)c12 | inactive | inactive | – | –
C=CC(C)(C)c1[nH]c2cc3c(cc2c1CC1NC(=O)C2=CCCN2C1=O)C=CC(C)(C)O3 (stereo unspecified) | inactive | inactive | – | –
CC1(C)CC[C@]2(C(=O)O[C@@H]3O[C@H](CO)[C@@H](O)[C@H](O)[C@H]3O)CC[C@]3(C)C(=CCC4[C@@]5(C)C[C@@H](O)[C@H](O)C(C)(C)C5[C@H](O)C[C@]43C)[C@@H]2[C@@H]1O (stereo partly specified) | inactive | inactive | – | –
C=C[C@H]1[C@H](O[C@@H]2O[C@H](CO)[C@@H](O)[C@H](O)[C@H]2O)OC=C(C(=O)OC)[C@H]1C/C=C(/C=O)[C@@H]1C(C(=O)OC)=CO[C@@H](O[C@@H]2O[C@H](CO)[C@@H](O)[C@H](O)[C@H]2O)[C@@H]1C=C | inactive | inactive | – | –
Cc1ccc(S(=O)(=O)c2ccc([N+](=O)[O-])o2)cc1 | inactive | inactive | – | –
C=C(C(=O)O)C1CCC2(C)CCC(O)C(C)(O)C2C1 (stereo unspecified) | inactive | inactive | – | –
CN1CCN(C2CCC(n3cc(-c4ccc(Oc5ccccc5)cc4)c4c(N)ncnc43)CC2)CC1 (stereo unspecified) | inactive | inactive | – | –
N#Cc1c(Oc2ccc(F)c(NC(=O)Cc3cccc(C(F)(F)F)c3)c2)ccc2nc(NC(=O)C3CC3)sc12 | inactive | inactive | – | –
CC1(C)CC[C@]2(C(=O)O)CC[C@]3(C)C(=CCC4[C@@]5(C)CC[C@H](O[C@@H]6O[C@H](CO)[C@@H](O)[C@H](O)[C@H]6O[C@@H]6O[C@H](CO)[C@@H](O)[C@H](O)[C@H]6O)[C@@](C)(CO)C5CC[C@]43C)[C@@H]2C1 (stereo partly specified) | inactive | inactive | – | –
O=C(O)c1cc(I)ccc1NC(=O)[C@H](Cc1ccccc1)NCc1ccccc1 | 11.2 µM (active) | 15.8 µM (active) | – | –

Structure (SMILES) | Potency [1] | Potency [2] | activity change, negative = inhibition [1] | activity change, negative = inhibition [2]
Cc1cccc(C)c1-n1c(=O)c2cnc(Nc3ccc(N4CCN(C)CC4)cc3)nc2n2c3ccccc3nc12 | inactive | inactive | – | –
CC1=CC(=O)CC(C)(C)C1/C=C/C(C)O[C@@H]1O[C@H](CO)[C@@H](O)[C@H](O)[C@H]1O[C@@H]1OC[C@](O)(CO)[C@H]1O (stereo partly specified) | inactive | inactive | – | –
C=C1CCC2C(C(C)(C)O)CCC2(C)CC(O)C(=C)CCC1O (stereo unspecified) | inactive | inactive | – | –
CC(C)=CCC/C(C)=C/CO[C@@H]1O[C@H](CO)[C@@H](O)[C@H](O)[C@H]1O | inactive | inactive | – | –
C[C@H](NC(c1cccc2[nH]c(=O)c(=O)[nH]c12)P(=O)(O)O)c1ccc(Br)cc1 (stereo partly specified) | inactive | inactive | – | –
COC(=O)[C@H](O)[C@H]1C(C)(C)[C@H](OC(=O)C(C)C)[C@@]2(O)C(=O)[C@]1(C)C1CC[C@]3(C)C(CC(=O)O[C@H]3c3ccoc3)[C@]13O[C@@H]32 (stereo partly specified) | inactive | inactive | – | –
CCNCc1nc2c(N)nc3ccccc3c2n1CC(C)(C)O | inactive | inactive | – | –
C/C1=C\CC[C@H](C)CCO[C@@H]2O[C@H](CO[C@@H]3OC[C@](O)(COC1=O)[C@H]3O)[C@@H](O)[C@H](O)[C@H]2O | inactive | inactive | – | –
CO[C@H]1/C=C/[C@@](C)(O)/C=C/C(=O)O[C@H](C)[C@@H](C)CC/C=C/1C | inactive | inactive | – | –
COc1cccc(Nc2ncnn3ccc(CN4CC[C@@H](N)[C@H](O)C4)c23)c1 | inactive | inactive | – | –
Cc1ccc(S(=O)(=O)Cc2nc(-c3ccc(C(=O)NCc4cccnc4)cc3)oc2C)cc1 | inactive | inactive | – | –
COc1cc(NC(=O)Nc2cccc(CNC(=O)O[C@H]3CCOC3)c2)ccc1-c1cnco1 | inactive | inactive | – | –
CC(C)=CCC(O)/C(C)=C/CO[C@@H]1O[C@H](CO)[C@@H](O)[C@H](O)[C@H]1O (stereo partly specified) | inactive | inactive | – | –
Cc1cnc(Nc2ccc(F)cc2Cl)nc1-c1c[nH]c(C(=O)NC(CO)c2cccc(Cl)c2)c1 (stereo unspecified) | inactive | inactive | – | –
C=CC(C)(O)CC/C=C(\C)C(=O)OC1C(O)C(CO)OC(OC(=O)C23CCC(C)(C)CC2C2=CCC4C5(C)CCC(OC6OC(COC7OCC(OC(C)=O)C(O)C7OC7OC(COC(C)=O)C(O)C(O)C7O)C(O)C(O)C6O)C(C)(C)C5CCC4(C)C2(C)C(O)C3O)C1OC1OCC(OC2OCC(O)C(OC3OCC(O)C(O)C3O)C2O)C(O)C1O (stereo unspecified) | – | – | 18.4% [at 19.1 µM] | 18.5% [at 10.7 µM]
CC1=CC(=O)CC(C)(C)[C@@]1(O)CC[C@@H](C)O[C@@H]1O[C@H](CO)[C@@H](O)[C@H](O)[C@H]1O | inactive | inactive | – | –
CC(C)(C)c1ccc(S(=O)(=O)NCc2ccc(C(=O)Nc3cccnc3)cc2)cc1 | inactive | inactive | – | –
CN[C@H](C(=O)N[C@H](C(=O)N(C)[C@H](/C=C(\C)C(=O)O)C(C)C)C(C)(C)C)C(C)(C)c1ccccc1 | inactive | inactive | – | –
C=C[C@H]1[C@H](O[C@@H]2O[C@H](CO)[C@@H](O)[C@H](O)[C@H]2O)OC=C(C(=O)OC)[C@H]1CC(=O)O | inactive | inactive | – | –
CC(C)(F)C[C@@H](N[C@@H](c1ccc(-c2ccc(S(C)(=O)=O)cc2)cc1)C(F)(F)F)C(=O)NC1(C#N)CC1 | inactive | inactive | – | –
CC(C)C(CO)Nc1nc(Nc2ccc(C(=O)O)c(Cl)c2)c2ncn(C(C)C)c2n1 (stereo unspecified) | inactive | inactive | – | –
C/C=C(\C)C(=O)O[C@H]1[C@@H](O[C@]2(COC(=O)CC(C)C)O[C@H](COC(=O)C(C)CC)[C@@H](OC(C)=O)[C@@H]2O)O[C@H](COC(C)=O)[C@@H](O)[C@@H]1O (stereo partly specified) | inactive | inactive | – | –
COC1C(CO)OC(n2cnc3c(=O)[nH]cnc32)C1O (stereo unspecified) | inactive | inactive | – | –
c1cn2cc(-c3ccc4cn[nH]c4c3)nc(Nc3ccc(N4CCOCC4)cc3)c2n1 | inactive | inactive | – | –
C[C@@H]1CC[C@]2(C(=O)OC3OC(CO)C(O)C(O)C3O)CC[C@]3(C)C(=CCC4[C@@]5(C)CC[C@H](O)[C@](C)(C(=O)O)C5CC[C@]43C)C2[C@]1(C)O (stereo partly specified) | inactive | inactive | – | –
CC1(C)CC[C@]2(C(=O)O[C@@H]3O[C@H](CO)[C@@H](O)[C@H](O)[C@H]3O)CC[C@]3(C)C(=CCC4[C@@]5(C)CC[C@H](O[C@@H]6O[C@H](C(=O)O)[C@@H](O)[C@H](O[C@@H]7O[C@H](CO)[C@H](O)[C@H](O)[C@H]7O)[C@H]6O)C(C)(C)C5CC[C@]43C)C2C1 (stereo partly specified) | inactive | inactive | – | –
